This note sets out measurements from the supplement of paper PMC12340641.

In all, about 1,000 compounds were measured (“relative growth recovery (pomalidomide 10 uM = 100%, DMSO = 0%)”: median about -1.6, highest 2% from about 21 on). Only a selection was taken, and the highest values are over-represented in it overall.

The test system of this assay is HEK293FT dCK*-IKZF1. Kind of assay: relative growth recovery (pomalidomide 10 uM = 100%, DMSO = 0%); higher = more growth rescue (IKZF1 fusion degradation). Conditions: compound concentration: 5 uM; AraC concentration: 0.3 uM; overnight pretreatment + 4 days AraC. As to the method:
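Growth recovery screen of the molecular-glue-like (Specs) library. HEK293FT cells expressing a dCK*-IKZF1 fusion (primary) or dCK* alone (counter) were pretreated overnight with compound at 5 uM, then given 0.3 uM AraC for 4 days. Hoechst nuclei were counted by imaging. Primary: normalised to pomalidomide (100%) and DMSO (0%), mean of 2 replicates. Counter: normalised to no-AraC (100%) and AraC+DMSO (0%), single replicate.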
Consider `CC(=O)N1CCCC1c1csc(Nc2ccccn2)n1` (centres undefined), for which the relative growth recovery was -4.06%.
`CC(=O)Nc1cccc(Oc2ccc3c(c2)C(=O)N(c2ccc(OC(C)=O)cc2)C3=O)c1`: the relative growth recovery is -2.76%.
Take `Cc1csc(Nc2cccc(C3CCN(CC(=O)N4CCC(C(N)=O)CC4)CC3)n2)n1`: the relative growth recovery was 5.36%.
With `Cc1ccnc(NS(=O)(=O)c2ccc(NC(=O)C34CC5CC(CC(C5)C3)C4)cc2)n1`, the relative growth recovery was -6.07%.
With `Cc1nc2ccccn2c1CC(=O)N1CCOC(c2cccc(Nc3nccs3)n2)C1` (centres undefined), the relative growth recovery was 10.9%.
Regarding `CC(=O)N1CCCC(c2csc(Nc3ccc(C)cn3)n2)C1` (centres undefined), the relative growth recovery was determined as -5.95%.
For the compound `CCOc1cc(C(=O)Nc2ccc(S(=O)(=O)Nc3ncccn3)cc2)cc(OCC)c1OCC`, the relative growth recovery was 0.09%.
As for `Cc1cnc(Nc2cccc(C3(C(=O)NCCO)CCN(C(=O)C4CCCCC4)CC3)n2)s1`, the relative growth recovery was -5.96%.
Turning to `CN(CCN1CCC(C(=O)O)CC1)c1cccc2c1C(=O)N(C1CCC(=O)NC1=O)C2=O` (centres undefined), the relative growth recovery turned out to be 5.47%.
As to `O=C(Nc1ccc(S(=O)(=O)Nc2ncccn2)cc1)c1cccc(Br)c1`, the relative growth recovery is -4.75%.
Regarding `Cc1cnc(Nc2cccc(C3CN(C(=O)CCC4CCCCC4)CCO3)n2)s1` (centres undefined), the relative growth recovery was 7.2%.
On to `Cc1csc(Nc2cccc(C3CCCN3C(=O)CCOc3ccccc3C)n2)n1` (centres undefined), for which the relative growth recovery worked out at 11.5%.
On to `Cc1ccc2[nH]c3nc(SCC(=O)Nc4ccc(C)c(Cl)c4)nnc3c2c1`, for which the relative growth recovery was -24.6%.
Turning to `CCCN1CC(C(=O)N2CCC(c3cccc(Nc4ncc(C)s4)n3)CC2)CC1=O` (centres undefined), the relative growth recovery was -5.35%.
As for `Cc1csc(Nc2cccc(C3CN(CC(=O)NCc4ccccn4)CCO3)n2)n1` (centres undefined), the figure is 8.57%; as for `Cc1csc(Nc2cccc(C3CCN(C(=O)c4nccc5ccccc45)CC3)n2)n1`, -0.34%; as for `Cc1ccnc(NS(=O)(=O)c2ccc(NC(=O)c3ccc(Cl)cc3[N+](=O)[O-])cc2)n1`, -0.255%.
As to `Cc1csc(Nc2cccc(C3CN(C(=O)COc4c(C)cccc4C)CCO3)n2)n1` (centres undefined), the relative growth recovery worked out at 22.3%.
Take `COCCOCC(=O)Nc1ccc(S(=O)(=O)Nc2cc(C)nc(C)n2)cc1`: the relative growth recovery was -1.1%.
As for `COc1ccc(OCCCC(=O)Nc2ccc(S(=O)(=O)Nc3ncccn3)cc2)cc1`, the relative growth recovery is -3.56%.
As for `CCCc1cnc(Nc2cccc(C3CCN(C(=O)CN)CC3)n2)s1`, the figure is -15.8%; as for `CCCc1cnc(Nc2cccc(C3CCN(C(=O)Cn4c(CC(C)C)nc5ccccc54)CC3)n2)s1`, -2.13%; as for `O=C(Nc1ccc(S(=O)(=O)Nc2ncccn2)cc1)c1ccc([N+](=O)[O-])cc1`, -0.33%.
`Cc1cc(C)nc(NS(=O)(=O)c2ccc(NC(=O)c3ccccc3I)cc2)n1`: the relative growth recovery was -0.26%.
For `Cc1ccnc(NS(=O)(=O)c2ccc(NC(=O)c3ccc4c(c3)OCO4)cc2)n1`, the relative growth recovery is 0.925%.
`CCNc1nc(NCC)nc(NS(=O)(=O)c2ccc(N)cc2)n1`: the relative growth recovery came to 3.4%.
Consider `O=C(/C=C/c1ccccc1)N1CCCC(c2csc(Nc3ccccn3)n2)C1` (centres undefined), for which the relative growth recovery was found to be 31.2%.
`Cc1cc(NS(=O)(=O)c2ccc(NC(=O)COc3ccccc3Cl)cc2)nc(C)n1`: the relative growth recovery is 3.46%.
For the compound `CCc1nccn1CC(=O)N1CCOC(c2cccc(Nc3ncc(C)s3)n2)C1` (centres undefined), the relative growth recovery is 0.35%.
Regarding `Cc1csc(Nc2cccc(C3CCCN3C(=O)c3ccc4[nH]c(C(C)C)nc4c3)n2)n1` (centres undefined), the relative growth recovery came to 36.3%.
In the case of `Cc1cnc(C(=O)N2CCCC2c2cccc(Nc3nc(C)c(C)s3)n2)cn1` (centres undefined), the relative growth recovery turned out to be 4.79%.
In the case of `Cc1cnc(Nc2cccc(C3CCN(C(=O)C4(N)CCCCC4)CC3)n2)s1`, the relative growth recovery is -17.6%.
For `COc1ccccc1CCC(=O)N1CCC(c2cccc(Nc3ncc(C)s3)n2)CC1`, the relative growth recovery was determined as 19%.
As for `Cn1nccc1/C=C/C(=O)N1CCC(c2cc3ccccc3c(Nc3nccs3)n2)CC1`, the figure is -16.9%; as for `Cc1cc(NS(=O)(=O)c2ccc(NC(=O)c3cccnc3)cc2)nc(C)n1`, 1.28%; as for `Cc1ccnc(NS(=O)(=O)c2ccc(NC(=O)c3cccs3)cc2)n1`, 3.83%.
`COc1cc(NS(=O)(=O)c2ccc(NC(=O)CCl)cc2)nc(OC)n1`: the relative growth recovery is -5.68%.
On to `Cc1cccc(Nc2nc(-c3sc(NC(=O)c4ccccc4)nc3C)cs2)n1`, for which the relative growth recovery was 121%.
`O=C(/C=C/c1ccco1)N1CCCC(c2csc(Nc3ccccn3)n2)C1` (centres undefined): the relative growth recovery amounted to 18.9%.
For `Cc1csc(Nc2cccc(C3CN(C(=O)CCC4CCCC4)CCO3)n2)n1` (centres undefined), the relative growth recovery was determined as 21%.
As for `Cc1cnc(Nc2cccc(C3(C(N)=O)CCN(C(=O)C4CCCCC4)CC3)n2)s1`, the figure is -18.2%; as for `Cc1ccnc(Nc2nc(-c3sc(NC(=O)c4ccccc4)nc3C)cs2)c1`, 111%; as for `COc1ccc(CCC(=O)N2CCOC(c3cccc(Nc4nc(C)cs4)n3)C2)cc1` (centres undefined), 32.4%.
Take `Cc1ccc(Nc2nc(C3CCCN3C(=O)/C=C/c3csc(C)n3)cs2)nc1` (centres undefined): the relative growth recovery was 0.31%.
In the case of `Cc1cnc(Nc2cccc(C3CN(C(=O)COc4ccccc4)CCO3)n2)s1` (centres undefined) it was -5.58%.
As for `Cc1ccc(Nc2nc(C3CCCN(CC(N)=O)C3)cs2)nc1` (centres undefined), the relative growth recovery came out at -5.75%.
Consider `COc1ccc(NC(=O)CN2CCC(c3cccc(Nc4nc(C)cs4)n3)CC2)cc1`, for which the relative growth recovery is 32.9%.
As for `Cc1cc(C)nc(NS(=O)(=O)c2ccc(NC(=S)NC(=O)c3ccc(F)c(F)c3)cc2)n1`, the figure is -2.13%; as for `Cc1cnc(Nc2cccc(C3CCN(C(=O)c4cccc5cccnc45)CC3)n2)s1`, -2%.
